# ChEMBL document CHEMBL1201862, “PubChem BioAssay data set” (2004)
# Hit rate of the full screen: of about 310,000 compounds, about 11,000 (3.5%) were called active. Inconclusive results (about 8%) are left out. The rule behind the calls is not given here. The full list was thinned out, with actives kept by preference.
# Target: Nuclear receptor ROR-gamma (Mus musculus) (UniProt P51450)
# Assay: VP16 counterscreen qHTS for inhibitors of ROR gamma transcriptional activity.
# Assay type: functional
# Sequence of Nuclear receptor ROR-gamma (Mus musculus) (P51450 whole entry): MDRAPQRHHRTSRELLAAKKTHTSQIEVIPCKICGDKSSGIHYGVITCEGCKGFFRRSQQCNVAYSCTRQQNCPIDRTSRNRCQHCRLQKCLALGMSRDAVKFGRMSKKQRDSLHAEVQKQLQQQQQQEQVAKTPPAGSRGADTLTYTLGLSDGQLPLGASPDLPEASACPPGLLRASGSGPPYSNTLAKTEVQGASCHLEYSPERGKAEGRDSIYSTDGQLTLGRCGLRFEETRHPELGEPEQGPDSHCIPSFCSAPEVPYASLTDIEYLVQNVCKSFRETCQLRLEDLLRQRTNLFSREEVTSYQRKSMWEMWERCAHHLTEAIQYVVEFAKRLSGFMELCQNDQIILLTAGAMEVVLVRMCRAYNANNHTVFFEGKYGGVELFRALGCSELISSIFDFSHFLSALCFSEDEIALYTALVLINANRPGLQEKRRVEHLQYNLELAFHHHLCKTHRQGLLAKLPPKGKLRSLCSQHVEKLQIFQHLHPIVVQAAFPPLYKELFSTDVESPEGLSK
row,Compound,Potency
1,CNc1ccc2oc(C[C@@H]3OC4(CC[C@@H]3C)O[C@H](C(C)C(=O)c3ccc[nH]3)[C@H](C)C[C@H]4C)nc2c1C(=O)O (some centres not stated),631 µM (active)
2,Cl[Te]1(Cl)OCCO1,3.55 µM (active)
